What all share (assay): DAPPL (digital affinity profiling via proximity ligation, sequencing); 10 mM Tris-HCl pH 7.5, 50 mM NaCl, 1 mM DTT, 4% glycerol, room temperature, 30 min; GST-TFs on glutathione beads, 16-mer random dsDNA library, 0.1% formaldehyde crosslink after washing; high values mean tight binding
Holding throughout (conditions): protein: recombinant; tags: N-terminal GST; dsDNA, one strand shown

Experiment [1] has as its target T1, FLI1 (Homo sapiens, UniProt Q01543 1-452).
T1 sequence: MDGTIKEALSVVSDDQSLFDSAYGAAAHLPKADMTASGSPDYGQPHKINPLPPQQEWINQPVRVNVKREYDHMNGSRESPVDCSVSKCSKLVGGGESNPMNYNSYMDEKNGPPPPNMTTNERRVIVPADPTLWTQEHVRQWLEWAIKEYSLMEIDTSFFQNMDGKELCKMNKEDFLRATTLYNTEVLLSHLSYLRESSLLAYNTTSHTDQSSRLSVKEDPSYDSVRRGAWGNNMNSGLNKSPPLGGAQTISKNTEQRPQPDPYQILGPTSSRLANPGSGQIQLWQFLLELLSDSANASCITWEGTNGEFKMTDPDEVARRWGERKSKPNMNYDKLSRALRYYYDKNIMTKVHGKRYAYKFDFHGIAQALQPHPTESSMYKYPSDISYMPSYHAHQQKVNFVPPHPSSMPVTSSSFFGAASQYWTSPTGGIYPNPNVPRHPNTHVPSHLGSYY
Put shortly:
(§1)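 GST fusions of human transcription factors were expressed in yeast and captured with glutathione beads. Once given DNA barcodes and pooled alongside a tag-only sample, they were incubated for 30 min at room temperature with 200 nmole of a random double-stranded 16-mer DNA library in Tris/NaCl/DTT/glycerol buffer, then washed, crosslinked (0.1% formaldehyde), proximity-ligated, PCR-amplified and sequenced on an Illumina NextSeq500. The binding signal of each hexamer is its read frequency for a factor divided by its frequency for the tag-only sample.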

Experiment [2] concerns the target T2, ELK1 (Homo sapiens, UniProt P19419 1-428).
T2 sequence: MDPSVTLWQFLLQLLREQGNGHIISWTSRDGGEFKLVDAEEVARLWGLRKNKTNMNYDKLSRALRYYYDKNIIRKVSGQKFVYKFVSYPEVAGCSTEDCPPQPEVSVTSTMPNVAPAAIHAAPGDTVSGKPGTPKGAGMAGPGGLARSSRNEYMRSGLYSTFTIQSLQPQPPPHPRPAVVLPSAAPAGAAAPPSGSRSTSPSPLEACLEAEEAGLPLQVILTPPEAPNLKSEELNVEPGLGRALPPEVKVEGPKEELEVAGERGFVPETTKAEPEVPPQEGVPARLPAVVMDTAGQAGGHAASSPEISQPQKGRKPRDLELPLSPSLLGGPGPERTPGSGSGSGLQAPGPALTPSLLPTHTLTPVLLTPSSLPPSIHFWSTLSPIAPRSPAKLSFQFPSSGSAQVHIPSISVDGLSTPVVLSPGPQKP
The method in brief: as §1

Experiment [3] has as its target T3, GABPA (Homo sapiens, UniProt Q06546 1-454).
T3 sequence: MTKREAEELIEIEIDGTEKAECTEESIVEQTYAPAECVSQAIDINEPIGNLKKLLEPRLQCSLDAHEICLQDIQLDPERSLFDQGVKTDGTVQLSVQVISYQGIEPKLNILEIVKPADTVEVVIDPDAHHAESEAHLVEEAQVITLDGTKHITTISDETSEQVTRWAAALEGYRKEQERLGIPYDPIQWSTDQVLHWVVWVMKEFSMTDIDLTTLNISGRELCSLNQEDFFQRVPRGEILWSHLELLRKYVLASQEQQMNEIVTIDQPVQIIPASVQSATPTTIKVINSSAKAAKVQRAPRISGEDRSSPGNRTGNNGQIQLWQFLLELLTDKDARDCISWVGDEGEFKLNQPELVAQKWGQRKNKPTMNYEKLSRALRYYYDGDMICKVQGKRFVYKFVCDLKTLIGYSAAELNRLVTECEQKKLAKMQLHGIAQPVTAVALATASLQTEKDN
Put shortly: as §1

Experiment [4] concerns the target T4, ERG (Homo sapiens, UniProt P11308 1-479).
T4 sequence: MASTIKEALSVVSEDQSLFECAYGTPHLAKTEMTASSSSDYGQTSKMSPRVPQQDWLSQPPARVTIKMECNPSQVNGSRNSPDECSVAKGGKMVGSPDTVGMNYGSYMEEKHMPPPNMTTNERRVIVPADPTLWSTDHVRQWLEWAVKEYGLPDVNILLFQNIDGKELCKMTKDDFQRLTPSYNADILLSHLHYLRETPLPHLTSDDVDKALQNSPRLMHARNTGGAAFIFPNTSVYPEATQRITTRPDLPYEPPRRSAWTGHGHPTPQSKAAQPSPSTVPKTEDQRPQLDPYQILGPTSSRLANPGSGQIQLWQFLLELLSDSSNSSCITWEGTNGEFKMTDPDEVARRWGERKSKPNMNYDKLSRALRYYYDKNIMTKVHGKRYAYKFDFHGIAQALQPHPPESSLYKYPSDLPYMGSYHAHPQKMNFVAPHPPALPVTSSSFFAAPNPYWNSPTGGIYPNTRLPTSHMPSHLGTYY
The method in brief: as §1

The target in experiment [5] is ELF1 (Homo sapiens, UniProt P32519 1-619). The method in brief: as §1
Sequence of ELF1 (P32519 whole entry): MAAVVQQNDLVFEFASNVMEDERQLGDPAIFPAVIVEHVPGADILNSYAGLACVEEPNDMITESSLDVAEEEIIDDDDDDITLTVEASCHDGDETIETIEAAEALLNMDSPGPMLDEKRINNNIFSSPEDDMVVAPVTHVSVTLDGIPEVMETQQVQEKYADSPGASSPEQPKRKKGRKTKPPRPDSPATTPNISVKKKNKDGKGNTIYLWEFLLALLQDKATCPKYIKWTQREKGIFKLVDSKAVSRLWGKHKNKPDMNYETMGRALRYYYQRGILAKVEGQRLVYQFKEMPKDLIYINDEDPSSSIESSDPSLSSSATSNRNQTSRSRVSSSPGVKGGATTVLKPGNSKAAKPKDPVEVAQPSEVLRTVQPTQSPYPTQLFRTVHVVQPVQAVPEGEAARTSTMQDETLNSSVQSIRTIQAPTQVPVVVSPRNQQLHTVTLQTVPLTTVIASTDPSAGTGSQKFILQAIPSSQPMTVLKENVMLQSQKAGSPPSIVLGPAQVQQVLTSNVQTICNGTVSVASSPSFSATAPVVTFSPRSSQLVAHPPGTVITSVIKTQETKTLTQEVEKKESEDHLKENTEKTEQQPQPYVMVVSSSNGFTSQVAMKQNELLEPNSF
Experiment [6] concerns the target T5, EHF (Homo sapiens, UniProt Q9NZC4 1-300).
T5 sequence: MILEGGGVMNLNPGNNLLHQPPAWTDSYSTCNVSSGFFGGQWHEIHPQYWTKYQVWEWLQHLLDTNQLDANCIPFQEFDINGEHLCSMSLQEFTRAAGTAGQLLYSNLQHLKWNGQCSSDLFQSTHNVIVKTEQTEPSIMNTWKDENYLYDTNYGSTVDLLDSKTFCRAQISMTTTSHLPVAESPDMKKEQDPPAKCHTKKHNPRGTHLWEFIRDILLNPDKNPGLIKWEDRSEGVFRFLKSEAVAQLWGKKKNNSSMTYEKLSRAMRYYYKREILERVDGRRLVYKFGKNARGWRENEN
The method in brief:
as §1

Experiment [7] addresses SPI1 (Homo sapiens, UniProt P17947 1-270). Put shortly:
as §1

The target of experiment [8] is SPIB (Homo sapiens, UniProt Q01892 1-262). Put shortly:
as §1

In experiment [9] the target is T6, FEV (Homo sapiens, UniProt Q99581 1-238).
T6 sequence: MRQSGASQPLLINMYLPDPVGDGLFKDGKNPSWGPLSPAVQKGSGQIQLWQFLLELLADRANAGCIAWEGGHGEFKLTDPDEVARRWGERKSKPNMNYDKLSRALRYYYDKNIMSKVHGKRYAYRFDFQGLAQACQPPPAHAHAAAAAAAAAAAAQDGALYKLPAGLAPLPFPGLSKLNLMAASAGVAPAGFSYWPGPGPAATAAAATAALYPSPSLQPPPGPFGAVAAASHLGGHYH
The method in brief:
as §1

In experiment [10] the target is ETV5 (Homo sapiens, UniProt P41161 1-510). Put shortly: as §1
Sequence of ETV5 (P41161 whole entry): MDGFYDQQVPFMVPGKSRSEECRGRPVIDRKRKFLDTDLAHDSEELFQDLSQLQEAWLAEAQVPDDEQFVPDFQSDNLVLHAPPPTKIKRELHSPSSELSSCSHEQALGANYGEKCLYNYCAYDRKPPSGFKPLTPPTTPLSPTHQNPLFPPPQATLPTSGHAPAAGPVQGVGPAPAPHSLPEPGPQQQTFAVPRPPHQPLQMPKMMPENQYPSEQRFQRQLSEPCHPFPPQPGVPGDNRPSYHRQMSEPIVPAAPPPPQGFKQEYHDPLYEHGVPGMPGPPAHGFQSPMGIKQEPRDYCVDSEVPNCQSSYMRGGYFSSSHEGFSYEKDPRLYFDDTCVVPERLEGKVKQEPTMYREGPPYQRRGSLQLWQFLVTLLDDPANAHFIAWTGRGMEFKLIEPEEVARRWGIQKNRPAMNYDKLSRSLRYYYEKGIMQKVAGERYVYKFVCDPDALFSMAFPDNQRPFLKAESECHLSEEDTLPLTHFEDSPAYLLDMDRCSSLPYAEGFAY
In experiment [11] the target is T7, SPIC (Homo sapiens, UniProt Q8N5J4 1-248).
T7 sequence: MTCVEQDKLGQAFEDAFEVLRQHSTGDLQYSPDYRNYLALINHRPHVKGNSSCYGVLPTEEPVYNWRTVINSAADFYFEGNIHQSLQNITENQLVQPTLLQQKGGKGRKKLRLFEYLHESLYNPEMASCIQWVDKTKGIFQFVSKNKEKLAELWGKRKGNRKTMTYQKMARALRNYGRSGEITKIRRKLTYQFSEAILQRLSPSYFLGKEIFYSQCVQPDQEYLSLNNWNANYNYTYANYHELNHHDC
Put shortly: as §1

The target of experiment [12] is ELF4 (Homo sapiens, UniProt Q99607 1-663). Put shortly:
as §1

Experiment [13] deals with T8, ELK4 (Homo sapiens, UniProt P28324-2 1-405).
T8 sequence: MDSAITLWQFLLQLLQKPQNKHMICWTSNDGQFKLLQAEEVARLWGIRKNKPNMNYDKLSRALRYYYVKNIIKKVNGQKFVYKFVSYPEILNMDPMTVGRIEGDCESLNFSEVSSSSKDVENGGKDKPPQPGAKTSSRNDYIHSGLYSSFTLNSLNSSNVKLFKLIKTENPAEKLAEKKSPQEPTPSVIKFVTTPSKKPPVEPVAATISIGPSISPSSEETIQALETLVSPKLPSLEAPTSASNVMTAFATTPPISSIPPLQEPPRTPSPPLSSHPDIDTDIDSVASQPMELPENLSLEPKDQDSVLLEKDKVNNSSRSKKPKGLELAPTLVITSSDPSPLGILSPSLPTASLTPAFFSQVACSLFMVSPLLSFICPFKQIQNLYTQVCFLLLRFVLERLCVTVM
The method in brief:
as §1

Experiment [14] concerns the target T9, ETV2 (Homo sapiens, UniProt O00321 1-342).
T9 sequence: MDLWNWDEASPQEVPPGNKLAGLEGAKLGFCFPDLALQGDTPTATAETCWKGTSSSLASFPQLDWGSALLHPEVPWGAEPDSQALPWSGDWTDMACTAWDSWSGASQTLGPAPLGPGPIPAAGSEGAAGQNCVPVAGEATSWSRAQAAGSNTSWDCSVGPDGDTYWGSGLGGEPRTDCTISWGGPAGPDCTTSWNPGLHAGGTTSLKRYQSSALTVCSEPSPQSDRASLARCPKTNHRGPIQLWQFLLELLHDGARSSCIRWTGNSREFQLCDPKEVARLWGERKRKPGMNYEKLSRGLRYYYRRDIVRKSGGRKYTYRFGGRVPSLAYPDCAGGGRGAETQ
The method in brief:
as §1

The target in experiment [15] is T10, ELF3 (Homo sapiens, UniProt P78545 1-371).
T10 sequence: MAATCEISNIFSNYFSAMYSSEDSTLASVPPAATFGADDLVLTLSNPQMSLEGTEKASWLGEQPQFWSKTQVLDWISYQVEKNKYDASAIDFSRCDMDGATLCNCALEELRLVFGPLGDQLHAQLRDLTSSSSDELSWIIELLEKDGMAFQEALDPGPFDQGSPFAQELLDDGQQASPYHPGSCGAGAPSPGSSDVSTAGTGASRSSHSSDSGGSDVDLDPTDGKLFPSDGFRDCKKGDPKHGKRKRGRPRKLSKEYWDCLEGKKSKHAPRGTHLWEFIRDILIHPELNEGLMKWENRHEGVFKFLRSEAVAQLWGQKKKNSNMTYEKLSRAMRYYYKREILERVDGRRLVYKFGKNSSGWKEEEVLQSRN
Put shortly:
as §1

The target of experiment [16] is ETV1 (Homo sapiens, UniProt P50549 1-477). The method in brief: as §1
Sequence of ETV1 (P50549 whole entry): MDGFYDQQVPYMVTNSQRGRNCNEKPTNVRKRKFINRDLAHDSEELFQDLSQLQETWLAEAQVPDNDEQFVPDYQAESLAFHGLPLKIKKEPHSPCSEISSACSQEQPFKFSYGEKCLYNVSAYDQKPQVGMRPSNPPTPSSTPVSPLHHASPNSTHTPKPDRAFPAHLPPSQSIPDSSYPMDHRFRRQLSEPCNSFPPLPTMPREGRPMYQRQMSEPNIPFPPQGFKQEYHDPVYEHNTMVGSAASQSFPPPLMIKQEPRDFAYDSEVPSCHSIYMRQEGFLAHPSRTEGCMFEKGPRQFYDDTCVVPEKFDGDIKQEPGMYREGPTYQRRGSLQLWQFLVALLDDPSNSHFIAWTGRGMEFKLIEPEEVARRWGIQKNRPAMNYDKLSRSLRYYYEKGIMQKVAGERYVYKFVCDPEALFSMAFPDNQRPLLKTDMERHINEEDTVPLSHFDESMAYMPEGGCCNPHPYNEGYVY

Sequence of SPIB (Q01892 whole entry): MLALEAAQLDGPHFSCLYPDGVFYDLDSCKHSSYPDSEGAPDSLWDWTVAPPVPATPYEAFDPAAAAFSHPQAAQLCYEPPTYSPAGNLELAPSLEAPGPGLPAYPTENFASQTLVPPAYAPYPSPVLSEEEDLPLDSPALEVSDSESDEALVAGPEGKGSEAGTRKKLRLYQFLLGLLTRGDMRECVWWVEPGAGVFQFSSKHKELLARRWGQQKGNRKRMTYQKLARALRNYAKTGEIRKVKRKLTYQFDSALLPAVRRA
Sequence of ELF4 (Q99607 whole entry): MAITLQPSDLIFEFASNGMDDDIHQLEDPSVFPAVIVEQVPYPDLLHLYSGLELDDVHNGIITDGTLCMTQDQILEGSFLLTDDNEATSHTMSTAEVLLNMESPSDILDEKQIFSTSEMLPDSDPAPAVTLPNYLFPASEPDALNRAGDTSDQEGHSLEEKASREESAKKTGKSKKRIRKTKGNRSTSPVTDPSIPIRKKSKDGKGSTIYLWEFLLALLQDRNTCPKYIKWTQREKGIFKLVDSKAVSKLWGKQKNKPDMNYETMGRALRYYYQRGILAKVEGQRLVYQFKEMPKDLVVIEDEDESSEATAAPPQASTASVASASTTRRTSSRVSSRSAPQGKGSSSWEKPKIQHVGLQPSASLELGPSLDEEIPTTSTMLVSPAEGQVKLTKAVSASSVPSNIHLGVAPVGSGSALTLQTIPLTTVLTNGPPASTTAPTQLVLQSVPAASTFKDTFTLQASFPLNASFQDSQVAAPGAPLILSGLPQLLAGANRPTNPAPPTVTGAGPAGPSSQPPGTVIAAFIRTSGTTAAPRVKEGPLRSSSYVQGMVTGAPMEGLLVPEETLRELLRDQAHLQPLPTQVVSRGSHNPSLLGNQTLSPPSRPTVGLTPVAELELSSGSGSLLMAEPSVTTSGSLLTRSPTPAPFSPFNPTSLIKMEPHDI

Consider CCGCGT, for which the binding signal in experiment [1] is 1.29 fold enrichment (6-mer frequency, TF over GST control); in experiment [2] it was 1.11 fold enrichment (6-mer frequency, TF over GST control); in experiment [3], 1.06 fold enrichment (6-mer frequency, TF over GST control); in experiment [4], 1.13 fold enrichment (6-mer frequency, TF over GST control); in [5], 1.1 fold enrichment (6-mer frequency, TF over GST control); in experiment [6], 1.18 fold enrichment (6-mer frequency, TF over GST control). The binding signal in [7] is 1.12 fold enrichment (6-mer frequency, TF over GST control); in experiment [8], 1.16 fold enrichment (6-mer frequency, TF over GST control); in experiment [9], 1.13 fold enrichment (6-mer frequency, TF over GST control); in experiment [10] it was 1.12 fold enrichment (6-mer frequency, TF over GST control); in [11], 1.12 fold enrichment (6-mer frequency, TF over GST control); in [12], 1.18 fold enrichment (6-mer frequency, TF over GST control). For the same sequence, the binding signal in experiment [13] is 1.24 fold enrichment (6-mer frequency, TF over GST control); in [14] it was 1.4 fold enrichment (6-mer frequency, TF over GST control); in experiment [15] it was 1.16 fold enrichment (6-mer frequency, TF over GST control); in [16], 1.13 fold enrichment (6-mer frequency, TF over GST control).
On to ACGCTG, for which the binding signal in [1] is 1.14 fold enrichment (6-mer frequency, TF over GST control); in [2], 1.19 fold enrichment (6-mer frequency, TF over GST control); in experiment [3] it was 1.23 fold enrichment (6-mer frequency, TF over GST control); in experiment [4] it was 1.18 fold enrichment (6-mer frequency, TF over GST control); in [5], 1.19 fold enrichment (6-mer frequency, TF over GST control); in [6] it was 1.23 fold enrichment (6-mer frequency, TF over GST control). Further, the binding signal in [7] was 1.11 fold enrichment (6-mer frequency, TF over GST control); in experiment [8], 1.05 fold enrichment (6-mer frequency, TF over GST control); in experiment [9], 1.09 fold enrichment (6-mer frequency, TF over GST control); in experiment [10], 1.08 fold enrichment (6-mer frequency, TF over GST control); in experiment [11], 1.15 fold enrichment (6-mer frequency, TF over GST control); in [12], 1.17 fold enrichment (6-mer frequency, TF over GST control). In addition, the binding signal in [13] is 1.21 fold enrichment (6-mer frequency, TF over GST control); in [14], 1.05 fold enrichment (6-mer frequency, TF over GST control); in [15], 1.05 fold enrichment (6-mer frequency, TF over GST control); in experiment [16], 1.12 fold enrichment (6-mer frequency, TF over GST control).

For the origin of these results see PMC7862700, “An all-to-all approach to the identification of sequence-specific readers for epigenetic DNA modifications on cytosine”.
